Compounds with a hit are over-represented: about 19% of the library has one in this group of screens.
TDP1 cell CPT = growth inhibition of DT40 Tdp1-/-;hTDP1 cells with camptothecin (screen for TDP1 inhibitors); 420,000 compounds, 12% hits; Potency, µM (titrated, usually from 46.2 µM), usual class: inhibitors; AID 686979; chicken DT40 Tdp1-/-;hTDP1 cells + 20 nM CPT, ATP luminescence, 48 h; also: nearly all actives have a fitted effect of over 55% in size
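Chicken DT40 Tdp1-/- cells stably complemented with human TDP1 were seeded at 400 cells/well in medium containing 20 nM camptothecin, exposed to pin-transferred compounds, and grown at 37 °C for at least 48 hr. Viability was read as ATP luminescence.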
ELG1 repair inh = blocks ELG1-dependent DNA repair in HEK293T cells. 330,000 compounds, 2.3% hits. Potency, µM (highest dose often 46.1 µM), actives largely listed as inhibitors. AID 504467. HEK293T ELG1-luciferase reporter, luminescence, 16 h; DNA damage induced by 5-fluorouridine; also: nearly all actives have a fitted effect of over 55% in size
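Quantitative HTS, concentration-response format. 2,000 cells/well co-treated with 5-fluorouridine and compound, 16 hr in 5% CO2 at 37 °C; ONE-Glo luminescence read after 30 min.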
TDP1 cell noCPT = qHTS for Inhibitors of human tyrosyl-DNA phosphodiesterase 1 (TDP1): qHTS in cells in absence of CPT. DT40 Tdp1-/- hTDP1 cells, no CPT, ATP luminescence, 48 h. Potency, µM (titrated, usually from 46.2 µM), actives largely listed as inhibitors. 420,000 compounds, 15% hits. AID 686978, 2013; also: nearly all actives have a fitted effect of over 55% in size
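Seeded 400 DT40-hTDP1 cells/well (vehicle DMSO, no 20 nM CPT); pinned compounds; ≥48 hr at 37 °C; CellTiter-Glo luminescence as viability measure.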
HT1080 IDH1KD tx = toxicity to HT-1080 IDH1 knockdown cells (counter line); 360,000 compounds, 2% hits; Potency, µM (doses to about 46.1 µM), hits mostly cytotoxic; HT-1080 IDH1 knockdown viability, ATP luminescence, 48 h; AID 686971
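% activity derives from luminescence (CellTiter-Glo), normalised to DMSO and no-cell wells. HT-1080-IDH1KD cells, 750/well, had 48 h compound exposure at 37 °C.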
IL1B secr inh = inflammasome signaling inhibition, IL-1 beta readout | THP-1 LPS/ATP IL-1B secretion, AlphaLISA, 16 h; active compounds read low | activity change, % at 57.5 µM | 360,000 compounds, 4.7% hits | AID 743279; in the data active = activity change below about -50%; inconclusive = mostly about -30% to -49%
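Secreted IL-1B measured by AlphaLISA bead assay after 16 h compound exposure of THP-1 cells; compounds (final up to 57.5 uM) added 1 h before LPS (250 ng/mL) and ATP (1.25 mM) stimulation; lower signal means less secretion.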
HT1080-NT tox = kills 2HG-producing HT-1080-NT fibrosarcoma cells | Potency, µM (highest dose often 46.1 µM), most hits filed as cytotoxic | HT-1080-NT fibrosarcoma viability, CellTiter-Glo ATP luminescence, 48 h | 360,000 compounds, 1.6% hits | AID 686970;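 also: NT is the 2HG producing partner of a matched IDH1 knockdown line; nearly all actives have a fitted effect of over 55% in size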
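Viability of the 2HG-overproducing fibrosarcoma line after 48 hours of compound exposure at 37 degrees C was determined by luminescence with CellTiter-Glo, and concentration-effect curves were then fitted and categorized.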
A number is an active result; - = inactive; ? = inconclusive; . = no result shown; [ ] = remark or other dose. Unless noted, calls follow the shape of the dose curve; as a rule, active = well fitted curve in the direction sought with a large enough effect; inconclusive = small, poorly fitted or top-dose-only effect, or another doubt; inactive = no such curve, though single readings can be large; an effect the other way counts as inactive or inconclusive.

SMILES	TDP1 cell CPT	ELG1 repair inh	TDP1 cell noCPT	HT1080 IDH1KD tx	IL1B secr inh	HT1080-NT tox
COc1ccc(OC)c(NC(=O)CN2C(=O)C(C)N(c3ccc(C)cc3)C2=O)c1 (stereo unspecified)	-	-	-	-	-	-
COCCn1c(SCC(=O)Nc2cc(C)on2)nc2c(c1=O)SC(C)C2 (stereo unspecified)	-	-	?	-	-	-
CCOc1cc(CN2CCN(c3ccc(C(C)=O)cc3)CC2)ccc1OC	?	-	?	-	-	-
CC(C)(C)N1C(=O)c2ccccc2NC(=O)N1Cc1ccccc1	-	-	-	-	-	-
COc1ccccc1CNC(=O)c1cc2c(C)nn(Cc3ccc(F)cc3)c2s1	?	?	?	-	-52	-
CC(C)CC(NC(=O)C1CCCCC1)C(=O)Nc1cccc(C(F)(F)F)c1 (stereo unspecified)	-	.	-	.	.	.
Cc1cccc(-c2cc(C(=O)NCc3ccccn3)c3ccccc3n2)c1	16µM	16µM	13µM	-	-	-
O=C(c1ccccc1-c1ccccc1)N1CCN(c2ccccn2)CC1	3.3µM	-	2.6µM	6.5µM	-	5.8µM
NC(=NCc1ccc(Cl)cc1Cl)NC(=O)c1nc(Cl)c(N)nc1N	6.2µM	.	4.4µM	.	.	.
CCN(Cc1ccc(OC)c(F)c1)C(C)C(=O)Nc1ccc(S(=O)(=O)N2CCCC2)cc1 (stereo unspecified)	?	?	21µM	-	-	-
Cc1[nH]c2ccc(C(=O)OC(C)C(=O)N(C)C3CCCCC3)cc2c1C (stereo unspecified)	?	-	?	-	-80.6	-
c1ccc(Cn2c3ccccc3c3nnc(SCCN4CCCCC4)nc32)cc1	23µM	?	23µM	-	.	-
Cc1cc(F)ccc1S(=O)(=O)Nc1ccc(C(=O)N2CCCCC2)cc1	?	-	?	-	-	-
Cc1ccc(Nc2nc(N)nc(CN3CCN(Cc4ccc5c(c4)OCO5)CC3)n2)cc1C	?	13µM	18µM	?	-74	?
CSCCC(NC(=O)c1ccco1)C(=O)NCC1CCCO1 (stereo unspecified)	-	-	3.3µM	-	-	-
COc1ccc(C(C)=O)cc1CSc1nc2ccccc2c(=O)n1-c1ccccc1	?	?	?	-	-	?
COc1ccc(Cl)cc1C(=O)NNC(=O)c1ccc(F)c(S(=O)(=O)N2CCOCC2)c1	-	?	-	-	-	-
COC(=O)CCC[C@H]1CC2(C[C@H](CCCO[Si](C)(C)C(C)(C)C)N1C(=O)OC(C)(C)C)OCCO2	?	-	18µM	-	-	-
O=C(NCc1ccco1)c1ccccc1NS(=O)(=O)c1ccc(Br)s1	?	-	?	-	-	-
CCc1ccc(OCCn2c(C3CC(=O)N(Cc4ccc(F)cc4)C3)nc3ccccc32)cc1 (stereo unspecified)	20.6µM	.	11.6µM	.	.	.
CC1(C)COC(/C=C/c2cccc([N+](=O)[O-])c2)=N1	?	?	11.6µM	?	-107.0	?
COc1cccc(C(=O)Oc2c(CN3CCOCC3)cc(Cl)c3cccnc23)c1	0.73µM	18µM	0.82µM	12µM	-	?
NC1=NC[C@H](c2ccccc2)N1CCc1cc(C(F)(F)F)cc(C(F)(F)F)c1	18µM	-	21µM	?	?	?
O=C(COc1ncnc2ccccc12)c1ccc2c(c1)OCCO2	-	?	?	-	-	-
Cc1cnc(-n2ncc(C(=O)NCCCc3ccncc3)c2C)nc1-c1ccc(F)cc1	-[9.04 µM]	.	-	.	.	.
SMILES	TDP1 cell CPT	ELG1 repair inh	TDP1 cell noCPT	HT1080 IDH1KD tx	IL1B secr inh	HT1080-NT tox
CC(C)(C)c1ccc(-c2cc(C(=O)NNC(=O)Nc3ccccc3)c3ccccc3n2)cc1	?	?	20.6µM	?	-50.2	?
CC(C)Cc1nc(NCCN2CCOCC2)c(C#N)c2c1COC(C)(C)C2	?	?	18µM	-	?	-
O=C(COC(=O)c1cccs1)Nc1cccc(S(=O)(=O)N2CCOCC2)c1	-	-	-	-	-	-
CCOc1ccc(Cl)cc1S(=O)(=O)n1nnc2ccccc21	16.4µM	-	?	-	-	-
COc1cc(NC(=O)COc2cc3oc(=O)cc(C)c3cc2Cl)cc(OC)c1OC	8.2µM	?	5.8µM	-	-	-
COc1cnc(N(C)C)nc1Sc1cccc(Cl)c1	?	-	?	-	-	-
O=C(/C=C/c1ccc(Cl)cc1Cl)NCCSCc1ccccc1	-	-	-	-	-95.5	-
O=[N+]([O-])c1c(Nc2ccccc2O)cc(N2CCOCC2)c2nonc12	16µM	-	15µM	?	-	-
O=C1/C(=C\c2ccc(O)c(O)c2)SC(=S)N1Cc1ccccc1	20.6µM	?	18.4µM	?	-87.4	?
Cc1cc(Cl)c(S(=O)(=O)N2CCCC2)cc1OCC(=O)NC1CCCCC1	15µM	13µM	18µM	-	-	-
CCOc1ccc2[nH]c(=O)c(CN(CCN3CCCC3)C(=S)Nc3ccccc3OCC)cc2c1	?	-	23µM	?	-101	?
CCOC(=O)C1CN(S(=O)(=O)c2cc(OC)ccc2OC)C1	-	-	-	-	-	-
CCSc1nc2ccccc2c(=O)n1Cc1ccc(F)cc1	-	-	-	-	-	-
O=C(COc1ccc(Cl)cc1)Nc1ccc(-c2nc3ccccc3s2)c(O)c1	?	.	18µM	.	.	.
Nc1c(C(=O)Nc2ccc(Cl)c(C(F)(F)F)c2)sc2nc(-c3ccncc3)ccc12	?	.	10µM	.	.	.
COC(=O)c1nc(-c2ccccc2)nc(-c2ccccc2)c1C(=O)OC	-	.	-	-	-	-
O=C(O)c1ccc(-n2c(/C=C/c3ccccc3)nc3ccccc3c2=O)cc1	?	-	-	-	-	-
Cc1ccc(N=C2NC(=O)/C(=C/c3cccs3)S2)cc1C	13µM	-	10.3µM	-	-	-
COC(=O)N(C)C[C@H]1OCc2cn(nn2)CCCC(=O)N([C@@H](C)CO)C[C@@H]1C	-	.	-	-	-	-
CCOC(=O)C(C)Sc1nc(=O)n2cc(C)ccc2n1 (stereo unspecified)	-	-	-	-	-101	-
Cc1ccc(NS(=O)(=O)c2cccc(C(=O)NCC(c3ccco3)N3CCCC3)c2)cc1 (stereo unspecified)	?	-	?	-	-	-[9.24 µM]
CCCOc1cc(C)c(Cl)cc1S(=O)(=O)N(CC)CC	18µM	-	?	-	-	-
COc1ccccc1CC(=N)N1C[C@@H]2C(=O)CCC(c3ccccc3)(c3ccccc3)[C@@H]2C1	12µM	.	21µM	.	.	.
N#C/C(=C\c1ccc([N+](=O)[O-])o1)C(=O)Nc1ccc(F)cc1	1.3µM	?	2.31µM	?	-90.0	?
CSc1ccc(Cl)c(C(=O)Nc2cc(S(=O)(=O)N3CCOCC3)ccc2N2CCOCC2)c1	-	18µM	?	-	-	-
Oc1ccc(C[C@@H](CN2CCCC2CN2C(=S)NC[C@@H]2Cc2ccccc2)N2C[C@H](Cc3ccccc3)N(CC3CCCCCC3)C2=S)cc1 (stereo partly specified)	?	.	?	-	-	-
Cc1ccc(S(=O)(=O)NN=C2C3CC4CC(C3)CC2C4)cc1	-	-	-	-	-	-

High-throughput results from PubChem BioAssay.
